# Experimental data: ChEMBL document CHEMBL1201862, “PubChem BioAssay data set” (2004)
# Screen size: about 400,000 compounds; about 2,100 (0.53%) were called active. Another 14% or so got no clear call; they are omitted. No rule for the calls is given here. The full list was thinned out, with actives kept by preference.
# Target: Ataxin-2 (Homo sapiens) (UniProt Q99700)
# Experiment: qHTS for Inhibitors of ATXN expression.
# Format: functional
# Chain of Ataxin-2 (Homo sapiens) (Q99700 whole entry): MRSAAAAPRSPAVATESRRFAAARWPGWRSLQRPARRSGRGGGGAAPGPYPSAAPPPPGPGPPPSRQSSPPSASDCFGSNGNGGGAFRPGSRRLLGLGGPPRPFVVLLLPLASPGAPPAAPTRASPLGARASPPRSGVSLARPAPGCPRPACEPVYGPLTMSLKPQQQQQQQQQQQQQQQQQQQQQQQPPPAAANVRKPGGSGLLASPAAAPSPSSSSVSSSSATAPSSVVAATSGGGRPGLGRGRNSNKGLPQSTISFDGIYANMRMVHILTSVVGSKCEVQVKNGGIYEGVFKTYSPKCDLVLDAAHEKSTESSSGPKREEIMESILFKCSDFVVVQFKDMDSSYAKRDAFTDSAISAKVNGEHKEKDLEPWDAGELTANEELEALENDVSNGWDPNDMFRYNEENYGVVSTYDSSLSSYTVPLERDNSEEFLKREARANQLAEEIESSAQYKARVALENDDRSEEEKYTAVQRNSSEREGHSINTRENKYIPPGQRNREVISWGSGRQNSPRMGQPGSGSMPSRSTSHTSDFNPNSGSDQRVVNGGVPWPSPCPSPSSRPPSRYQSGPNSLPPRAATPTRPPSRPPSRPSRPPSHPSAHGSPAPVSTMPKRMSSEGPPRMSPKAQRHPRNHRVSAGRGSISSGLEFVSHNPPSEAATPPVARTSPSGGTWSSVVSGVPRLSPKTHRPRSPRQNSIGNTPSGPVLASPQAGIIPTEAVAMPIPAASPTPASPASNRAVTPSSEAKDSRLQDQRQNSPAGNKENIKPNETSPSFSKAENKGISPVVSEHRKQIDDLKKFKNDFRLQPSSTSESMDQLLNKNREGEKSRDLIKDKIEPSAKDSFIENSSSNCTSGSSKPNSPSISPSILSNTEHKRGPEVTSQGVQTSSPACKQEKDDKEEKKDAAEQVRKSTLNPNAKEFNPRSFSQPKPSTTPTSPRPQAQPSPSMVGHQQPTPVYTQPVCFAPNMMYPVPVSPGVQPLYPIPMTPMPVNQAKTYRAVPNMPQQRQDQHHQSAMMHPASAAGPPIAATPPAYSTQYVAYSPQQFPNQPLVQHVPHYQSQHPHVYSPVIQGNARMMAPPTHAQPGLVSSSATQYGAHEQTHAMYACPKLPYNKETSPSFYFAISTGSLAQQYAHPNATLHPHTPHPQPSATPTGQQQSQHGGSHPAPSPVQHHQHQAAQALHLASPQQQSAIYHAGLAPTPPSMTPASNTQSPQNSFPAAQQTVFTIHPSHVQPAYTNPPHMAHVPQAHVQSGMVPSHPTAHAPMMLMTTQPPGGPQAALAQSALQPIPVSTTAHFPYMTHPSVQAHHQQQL
row,Structure (SMILES),Potency
1,CCc1ccc(OCCSc2nc3ccccc3n2CCC(=O)O)cc1,inactive
2,COc1cc(S(=O)(=O)Nc2ccc3c(c2)C(=O)N(C)C3=O)ccc1NC(C)=O,inactive
3,CSc1nc(C(=O)NCc2nc(-c3cccc(NC(=O)c4ccccn4)c3)oc2C)cs1,inactive
4,COc1cc2c(cc1OC)C(SC)=NC1(CCCC1)C2,35.5 µM (active)
5,CC(=O)N(C1=C(Cl)C(=O)c2ccccc2C1=O)C1CCCCC1,inactive
6,CC1(C(=O)OCC(=O)Nc2cc(S(=O)(=O)N3CCOCC3)ccc2Cl)CC1(Cl)Cl (stereo not drawn),inactive
7,Cc1cc(C)cc(NC2=C(c3ccccc3)C(=O)c3ccccc32)c1,20 µM (active)
8,COc1cc([C@@H]2c3cc4c(cc3[C@@H](O)[C@H]3COC(=O)[C@H]23)OCO4)cc(OC)c1O[Si](C)(C)C(C)(C)C,39.8 µM (active)
9,CCC1=NN(C(=O)c2ccccc2O)C(O)(c2ccccc2)C1 (stereo not drawn),25.1 µM (active)
10,O=S(=O)(N/N=C1\CCCc2ccccc21)c1ccccc1,inactive
11,CCN(CC)c1ccc2cc(C(N)=O)/c(=N\NC(=O)c3ccncc3)oc2c1,inactive
12,COc1ccc(Cn2c(C(=O)O)c(CNCCc3ccco3)c3ccc(C)cc32)cc1,31.6 µM (active)
13,Cc1cccc(C)c1Nc1c(-c2ccc(N3CCOCC3)cc2)nc2cnccn12,inactive
14,COc1ccc(CC(=O)Nc2ccc(S(=O)(=O)N3CCN(C)CC3)cc2)cc1,inactive
15,Cc1ccccc1N1CC(c2nc3ccccc3n2CCC2CCCCC2)CC1=O (stereo not drawn),35.5 µM (active)
16,COc1ccccc1N1C(=O)c2cccc3c(Cl)ccc(c23)C1=O,inactive
17,CC(=O)Nc1cccc(-c2ccnc3c2CC(C(=O)Nc2ccc(F)c(Cl)c2)O3)c1 (stereo not drawn),22.4 µM (active)
18,CC[C@]12c3[nH]c4ccccc4c3CCN1C(=O)C(CC(=O)NC/C=C(\C)CCC=C(C)C)C[C@@H]2C(=O)N1CCN(C(=O)c2ccco2)CC1 (stereo partly drawn),31.6 µM (active)
19,Cc1cc(C)c(C#N)c(SCC(=O)c2ccccc2)n1,inactive
20,Cc1nc2ccccc2c2oc(C(=O)NCC3COc4ccccc4O3)cc12 (stereo not drawn),35.5 µM (active)
21,Cn1c(Cl)cnc1C(O)(c1ccccc1)c1ccccc1,inactive
22,COc1cc(/C=C(/C#N)c2nc3ccccc3[nH]2)ccc1OCC(=O)Nc1ccccc1C(C)C,inactive
23,Cc1ccc(/C=C(\NC(=O)c2ccc(C)cc2)c2n[nH]c(S)n2)cc1,25.1 µM (active)
24,Cc1ccc(C(=O)Sc2cccccc2=O)cc1,2.51 µM (active)
25,Cn1c(=O)n(CCOc2ccc([N+](=O)[O-])cc2)c2ccccc21,inactive

row,Structure (SMILES),Potency
1,COc1ccc(Br)cc1CN1CCN(c2ncccn2)CC1,inactive
2,Oc1nc2cc3ccccc3cc2nc1C(F)(F)F,inactive
3,CCC(C)NCC(=O)Nc1ccc(-c2nc3cc(NC(=O)CNC(C)CC)ccc3o2)cc1 (stereo not drawn),22.4 µM (active)
4,COC(=O)Cc1cc(=O)oc2cc(O)ccc12,inactive
5,O=C(COc1ccccc1Br)NCCC1=CCCCC1,inactive
6,COc1ccccc1C1c2[nH]c3ccccc3c2CCN1Cc1cnc(C)s1 (stereo not drawn),inactive
7,O=C(CCCCCn1c(=S)[nH]c2ccc(N3CCOCC3)cc2c1=O)NCc1ccc2c(c1)OCO2,inactive
8,Cc1ccc(CNC(=O)c2cccc3c2C(=O)c2ccc(N4CCC(C)CC4)cc2S3(=O)=O)cc1,inactive
9,COc1ccc(N2C(=O)CC(N3CCN(c4ccccc4)CC3)C2=O)cc1 (stereo not drawn),inactive
10,CC(=O)Nc1sc(/C(C#N)=C\c2cccc(Cl)c2)nc1-c1ccc(C)cc1,inactive
11,CN1C(=S)N(c2cccnc2)C(=O)/C1=C\c1ccc(N(C)C)cc1,20 µM (active)
12,Nc1cccc2c1C(=O)N(C(=O)c1ccc(Cl)c(S(=O)(=O)N3CCCCCC3)c1)C2=O,inactive
13,CC1=CC(c2ccccc2)n2nc(NC(=O)CCCC(=O)O)nc2N1 (stereo not drawn),inactive
14,Brc1ccc(C2CC(c3ccccc3)=Nc3ccccc3N2)cc1 (stereo not drawn),inactive
15,CCc1ccc(C(=O)c2cc3ccc(O)cc3oc2=O)cc1,inactive
16,O=C(O)c1cc2c(cc1NC(=O)C1CCCC1)OCCO2,inactive
17,O=C(Cn1c(SCC(=O)Nc2ccc(F)cc2)nc2ccccc21)NCc1ccccc1Cl,39.8 µM (active)
18,CCn1cc(CN2CCCC(CNS(=O)(=O)c3cccc4cccnc34)C2)cn1 (stereo not drawn),3.16 µM (active)
19,COCOCCn1cc(CN2CCS(=O)(=O)N(Cc3ccc(-c4ccc(Cl)c(Cl)c4)cc3)C(C(C)C)C2=O)nn1 (stereo not drawn),28.2 µM (active)
20,Nc1c(C(=O)NCCN2CCOCC2)c2nc3ccccc3nc2n1-c1ccccc1,inactive
21,CC(=O)Nc1sc2c(c1C(N)=O)CCN(Cc1ccccc1)C2,inactive
22,COc1ccc(/C=c2\s/c(=C(/C#N)C(=O)NCc3ccco3)n(-c3ccccc3)c2=O)cc1,inactive
23,CCCC(=O)Nc1nn(CCC)c2nc3ccccc3cc12,inactive
24,Cc1ccc(C(=O)N2N=C(c3ccc(Br)cc3)CC2c2ccccc2O)cc1 (stereo not drawn),42.3 µM (active)
25,Cc1ccc(CS(=O)(=O)c2ncc(Cl)c(C(=O)Nc3nc4ccc(C)cc4s3)n2)cc1,22.4 µM (active)

row,Structure (SMILES),Potency
1,CCn1cnc2c1c(=O)n(CC(=O)NN)c(=O)n2Cc1ccccc1,inactive
2,CN(CCC#N)C(=O)COC(=O)c1c2c(nc3ccccc13)/C(=C/c1ccco1)CC2,inactive
3,OC(COc1ccc(Cl)cc1)CSc1ccccn1 (stereo not drawn),inactive
4,O=c1c2ccccc2nc(/C=C/c2c[nH]c3ccccc23)n1CCO,inactive
5,c1cc2c(cc1C1CCCCC1)c1c3n2CCCNC3CCC1 (stereo not drawn),39.8 µM (active)
6,N=c1c(C(=O)NCC2CCCO2)cc2c(=O)n3ccccc3nc2n1Cc1ccc(F)cc1 (stereo not drawn),inactive
7,COC(=O)c1ccc(CSc2cc(C)c3ccccc3n2)o1,inactive
8,Cc1ccccc1C(=O)OC(C)CN1CCN(C)CC1 (stereo not drawn),inactive
9,Nc1ccc2c(C(F)(F)F)cc(=O)oc2c1,inactive
10,OC(CN1C2=NCCCN2c2ccccc21)c1ccc2c(c1)OCO2 (stereo not drawn),inactive
11,CCOC(=O)Cc1csc(NS(=O)(=O)c2ccc(SC)cc2)n1,inactive
12,CN1c2ccccc2Oc2nnc(Cl)cc21,inactive
13,CCc1ccc(S(=O)(=O)N2CCN(Cc3ccco3)CC2)cc1,inactive
14,CN(C)S(=O)(=O)c1ccc(Cl)c(NC(=O)COC(=O)CNS(=O)(=O)c2c(F)cccc2F)c1,inactive
15,CCN(CC)c1ccc2c(C)cc(=O)oc2c1,inactive
16,CCOc1cccc(/C=N/NC(=O)c2cc(-c3cccn3C)[nH]n2)c1O,inactive
17,N#Cc1ccccc1Cn1cc(/C=N/Nc2ccc([N+](=O)[O-])cn2)c2ccccc21,inactive
18,CC(C)Cc1ccc(C(C)CC2=CCC(CN(C)C)C2=O)cc1 (stereo not drawn),22.4 µM (active)
19,CC1CN(Cc2cc(=O)oc3cc(O)c(Cl)cc23)CC(C)O1 (stereo not drawn),inactive
20,Oc1nc2ccccc2nc1Cc1ccc(Cl)cc1,inactive
21,CC1CN(c2ccc([N+](=O)[O-])c(NCCOc3ccc(Cl)cc3)c2)CC(C)N1 (stereo not drawn),inactive
22,COc1ccc(CCNC(=O)CSc2nnnn2C)cc1OC,inactive
23,C[C@@H](NC(=O)c1[nH]cnc1C(=O)N[C@@H](Cc1ccccc1)C(=O)OC(C)(C)C)c1ccccc1,35.5 µM (active)
24,CCOc1ccc(CNCc2c(C(=O)O)n(Cc3ccc(C)cc3)c3cc(C)ccc23)cc1,25.1 µM (active)
25,COCCN=C(NS(=O)(=O)c1cccs1)c1ccccc1Cl,inactive

row,Structure (SMILES),Potency
1,CC(=O)NN1C(=O)c2ccc3c4c(ccc(c24)C1=O)C(=O)N(NC(C)=O)C3=O,25.1 µM (active)
2,C=CCNC(=O)/C(C#N)=C/c1c(N2CC(C)OC(C)C2)nc2ccccn2c1=O (stereo not drawn),inactive
3,COc1ccc(C(=O)c2c(N)sc3c2CCN(C(=O)OC(C)(C)C)C3)cc1,inactive
4,Cc1c(C#N)c2n(c1C)CCCC(=O)N2,inactive
5,CCOC(=O)N1C(=O)[C@@](c2ccc(Cl)cc2)(C(C)C)N1C(=O)OCC,31.6 µM (active)
6,CCOCCCNC(=O)c1ccc2nc(-c3ccc(OC)c(OC)c3)c(-c3ccc(OC)c(OC)c3)nc2c1,inactive
7,O=C(NCC1CCN(C(=O)c2ccc([N+](=O)[O-])cc2)CC1)c1ccc([N+](=O)[O-])cc1,inactive
8,O=C(c1ccco1)N1CCN(c2c(O)nc3ccc(Cl)cc3c2-c2ccccc2)CC1,28.2 µM (active)
9,Cc1ccc(CNC(=O)CS(=O)(=O)Cc2nc(-c3ccccc3F)oc2C)cc1,inactive
10,O=C(O/N=C1\CCS(=O)(=O)c2sccc21)c1ccccc1,inactive
11,CC(C)OCCCn1/c(=N/C(=O)c2cccs2)c(C#N)cc2c(=O)n3ccccc3nc21,inactive
12,O=c1cc(CN2CCN(Cc3ccccc3)CC2)c2ccc(O)c(O)c2o1,inactive
13,CC(=O)N1CCc2ccc(S(=O)(=O)N3CCc4ccccc43)cc21,inactive
14,Cc1ccc(-c2csc(N3CCN(CCCn4c(-c5ccncc5)nc5ccccc54)CC3)n2)cc1,35.5 µM (active)
15,Cc1cc2c(cc1C)CSC(c1c(O)ccc3ccccc13)SC2,35.5 µM (active)
16,CCCCn1nc(NC(=O)c2cccs2)c2cc3cc(OC)ccc3nc21,inactive
17,Cc1nn(C)c(C)c1CCC(=O)N1CCCC(Nc2ccc(C(C)C)cc2)C1 (stereo not drawn),39.8 µM (active)
18,O=C(Cn1c(=O)oc2ccc(Cl)cc21)NC1CCCCC1,inactive
19,O=C(OCc1nc2ccccc2s1)c1ccccc1O,inactive
20,CCOC(=O)C1=C(Cc2ccc(Cl)cc2)C(=O)c2ccccc2C1=O,31.6 µM (active)
21,O=C(NC1CCS(=O)(=O)C1)c1cc2c(=O)n3ccccc3nc2n1Cc1ccccc1 (stereo not drawn),inactive
22,COc1cc(Br)cc(/C=N/NC(=O)Cc2ccccc2)c1O,inactive
23,CCCC/N=C1\C(=O)N(C)c2cccc3c(O)c4ccccc4c1c23,inactive
